A selection: hits, their analogues and other compounds. The true share with any hit is near 7.3%.
FLuc counter – firefly luciferase modulation, counter-screen for miR-21 project; P08659; purified FLuc, Km substrates, luminescence inhibition; Potency, µM (highest dose often 57.5 µM), without a hit: top-dose activity change, negative = inhibition, most hits filed as inhibitors; hit rate 6.9% among 360,000; AID 588342;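 note: plate controls were vehicle for no effect and reference inhibitor for full effect; nearly all actives have a fitted effect of over 55% in size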
Target sequence (P08659 whole entry, looked up): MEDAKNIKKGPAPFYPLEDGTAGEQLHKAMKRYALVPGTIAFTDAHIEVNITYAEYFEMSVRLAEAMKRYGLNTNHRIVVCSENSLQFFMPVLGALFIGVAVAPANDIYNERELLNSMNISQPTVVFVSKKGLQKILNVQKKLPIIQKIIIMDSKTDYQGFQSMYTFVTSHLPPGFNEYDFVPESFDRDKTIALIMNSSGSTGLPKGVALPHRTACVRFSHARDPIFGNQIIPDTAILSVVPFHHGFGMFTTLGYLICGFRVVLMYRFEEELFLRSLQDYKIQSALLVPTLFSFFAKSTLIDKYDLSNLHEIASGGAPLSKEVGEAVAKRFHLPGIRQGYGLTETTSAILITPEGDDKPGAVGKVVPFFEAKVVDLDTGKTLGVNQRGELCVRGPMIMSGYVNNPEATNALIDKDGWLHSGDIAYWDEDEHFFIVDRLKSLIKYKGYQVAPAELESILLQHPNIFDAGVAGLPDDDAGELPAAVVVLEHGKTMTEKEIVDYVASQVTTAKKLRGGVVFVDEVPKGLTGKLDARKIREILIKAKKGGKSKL
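Biochemical qHTS of compounds, final roughly 60 µM downward over six points, against 10 nM purified firefly luciferase using Km concentrations of substrates (10 uM D-luciferin, 10 uM ATP) in Tris acetate pH 7.5 buffer; luminescence output.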
KinaseGlo FLuc – blocks Kinase-Glo luciferase, a counter-screen artifact; Potency, µM (top dose mostly 38.3 µM), inactives show at the top dose activity change, negative = inhibition, hits mostly inhibitors; hit rate 0.28% among 200,000; Kinase-Glo luciferase, ATP luminescence, 8 min; Q27757; note: % is set by controls: 0 for no effect and ±100 for the full control effect; nearly all actives have a fitted effect of over 60% in size
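Light output from Kinase-Glo luciferase with luciferin and 10 uM ATP in 50 mM imidazole pH 7.2, KCl, MgCl2, Tween 20, BSA; compound pin-delivered, 8-min ambient incubation, then luminescence read.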
ELG1 genotox – genotoxicity induction in ELG1-luciferase HEK293T cells | HEK293T ELG1-luciferase reporter, luminescence, 16 h | Potency, µM (titrated, usually from 46 µM), for inactives: at the highest dose activity change, positive = activation, hits mostly activators | hit rate 1.3% among 330,000; note: % of control where 0% means no effect; nearly all actives have a fitted effect of over 60% in size
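Genotoxic stress is detected as increased luminescence from luciferase-tagged ELG1 in HEK293T cells, measured with ONE-Glo after a 16 hr treatment at 37 °C.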
SMN2 splice enh – increases expression of the SMN2 splice variant | HEK293 SMN2-luciferase splicing reporter, luminescence, 30-36 h | Potency, µM (titrated, usually from 46.1 µM), inactives show at the highest dose activity change, positive = activation, actives largely listed as activators | hit rate 2.8% among 210,000 | AID 1458; note: % of control where 0% means no effect; nearly all actives have a fitted effect of over 55% in size
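HEK293 cells carry an SMN2 […]–luciferase reporter in which exon 7 inclusion puts luciferase in frame. Cells were plated 10-12 h before compound addition, then incubated 30-36 h at 37C. ONE-Glo luminescence was read; sodium butyrate at 4.5 mM final served as control.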
Rab9 prom act – activates the Rab9 promoter. AID 485297. Potency, µM (highest dose often 9.22 µM), inactives show top-dose activation, negative = inhibition, actives largely listed as activators. hit rate 2.8% among 320,000. Huh7 Rab9 promoter-luciferase reporter, luminescence, 24 h; note: % of control where 0% means no effect; nearly all actives have a fitted effect of over 60% in size
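Cell-based reporter: Huh7 stable for Rab9 promoter-driven luciferase, plated in reduced-serum medium with 10% FBS at 1500 cells/well, compound-treated 24 h at 37 °C, luminescence read after 10 min reagent.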
NPC1 promoter act – NPC1 promoter activation; Huh7 NPC1 promoter luciferase reporter, 24 h; hit rate 2.4% among 320,000; Potency, µM (top dose mostly 9.22 µM), inactives show top-dose activation, usual class: activators; note: % of control where 0% means no effect; nearly all actives have a fitted effect of over 60% in size
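Quantitative HTS used a cell-based reporter: Huh7 cells stably bearing the NPC1 promoter upstream of luciferase were treated with compounds for 24 h, and promoter activation was read as luminescence.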
The depositor's hits bear a star; ? = inconclusive; / = no result shown; [ ] = another dose, or the depositor's remark. Calls come from the whole dose curve; as a rule, active = well fitted curve in the direction sought with a large enough effect; inconclusive = small, poorly fitted or top-dose-only effect, or another doubt; inactive = no such curve, though single readings can be large; an effect the other way counts as inactive or inconclusive. Potency is the fitted concentration of half-maximal effect.

SMILES	FLuc counter	KinaseGlo FLuc	ELG1 genotox	SMN2 splice enh	Rab9 prom act	NPC1 promoter act
CCOc1ccc(-n2nnnc2SCC(=O)c2ccccc2)cc1	?	-4%	10%	-18%	-2%	24%
CCC(C)c1ccc(OCC(=O)Nc2cccc(-c3nc4ncccc4o3)c2)cc1 (configuration not stated)	7.6µM*	/	/	3%	/	/
CC(=O)c1ccc(Nc2nc(C)cc(C)n2)cc1	27µM*	/	?	/	?	?
Nc1c(-c2ccccc2)cnn1-c1ccc(C(=O)O)cc1	1.7µM*	-8%	?	3.2µM*	0.32µM*	?
O=[N+]([O-])c1cccc(/C=N/Nc2ccccn2)c1	3µM*	-1%	?	11µM*	4µM*	?
O=C(CSc1nc2ccsc2c(=O)n1NC(=O)c1ccccc1)NCc1ccco1	-12%	-7%	7%	-2%	2%	-5%
Cc1ccccc1N1CCN(C2=NC(=O)/C(=C\c3cccs3)S2)CC1	9.5µM*	-2%	1%	?	11%	-1%
CCc1ccc(C(=O)COC(=O)c2cccc(N3C(=O)c4c(C)nc5ccccc5c4C3=O)c2)cc1	1.7µM*	0%	0%	-18%	26%	?
Nc1ccc(-c2nc3ccccc3[nH]2)cc1	9.5µM*	?	2.9µM*	4.5µM*	0.45µM*	1.6µM*
COc1cccc2sc(Nc3nnc(-c4cccs4)o3)nc12	4.8µM*	-6%	?	14µM*	1µM*	4µM*
C(=N\N=C\c1ccccc1)/c1ccccc1	0.95µM*	-27%	11%	7%	21%	1%
Cc1ccc(Nc2nnc(SCC(=O)Nc3cccnc3Cl)s2)cc1C	1.1µM*	-10%	6%	18%	-9%	-4%
O=C(O)c1ccc(-c2nc3ccccc3[nH]2)cc1	15µM*	-17%	2%	14%	-11%	-2%
COc1ccc(/C(N)=N/OC(=O)c2ccc3c(c2)OCO3)cc1OC	3µM*	-14%	?	?	?	?
COc1ccc2c(c1)C(=O)[C@H](OC(=O)NS(=O)(=O)c1ccc(C)cc1)[C@@H](c1ccc(OC)c(Br)c1)O2	/	-6%	/	-7%	/	/
COc1ccc(/C=C2\SC(=O)N(CCNC(=O)Cn3cnnn3)C2=O)cc1	12µM*	-8%	4µM*	7.9µM*	3.2µM*	2.8µM*
O=C(c1cc(-c2ccccc2)nc2ccccc12)N1CCCC1	?	/	-6%	/	-1%	2%
Cc1cc(C)n(-c2nc3ccccc3nc2Nc2ccc(Cl)c(Cl)c2)n1	2%	/	/	-3%	/	/
COc1cccc(C(=O)N/N=C/C(Br)=C/c2ccccc2)c1	11µM*	-11%	18%	23%	13%	1%
O=C(c1cc(-c2ccco2)on1)N1CCCc2ccccc21	?	0%	8%	2%	12%	14%
COc1cccc(Cn2c(=O)cnc3cnc(N4CCOCC4)nc32)c1	/	0%	/	-6%	/	/
Cc1ccc(-c2cc(C(=O)N3CCCCC3)c3ccccc3n2)cc1C	2.4µM*	/	5%	/	8%	18%
Cn1c(O)c(N=N/C(=N/c2ccccn2)c2ccccn2)c2cc(Br)ccc21	/	-6%	/	/	/	/
O=C(C=C1SCCS1)/C=C/c1ccco1	1.3µM*	-20%	?	13µM*	2.5µM*	0.71µM*
CCn1c(=O)c2cc(C(=O)NCc3cc(OC)ccc3OC)sc2c2ccccc21	5%	/	/	-2%	/	/
SMILES	FLuc counter	KinaseGlo FLuc	ELG1 genotox	SMN2 splice enh	Rab9 prom act	NPC1 promoter act
COc1ccc(-n2nc(C)cc2N)cc1	-4%	-3%	0%	/	-1%	0%
O=C(NCC1CCCO1)c1cc(-c2ccncc2)nc2ccccc12 (configuration not stated)	1%	/	-1%	/	2%	-2%
Cc1c(/C=N\NC(=O)c2cccc(F)c2)cnn1C	?	-10%	1%	23%	4%	-3%
COc1cc(Cl)c(C)cc1NC(=O)c1cnc(N2CCOCC2)c2ccccc12	-15%	/	/	/	/	/
COc1ccc(CC(=O)N2N=C(c3ccncc3)CC2(O)C(F)(F)F)cc1 (configuration not stated)	5%	1%	-3%	13%	-22%	-37%
Clc1ccc(/C=N\Nc2ccccc2)cc1	17µM*	/	?	/	17%	9%
O=C(NN1CCOCC1)c1cn(-c2ccccc2)nc1-c1cccs1	21µM*	/	1%	/	1%	1%
O=C1OCC2=C1C(c1cccc(Cl)c1)CC(=O)N2c1ccc(C(F)(F)F)cc1 (configuration not stated)	3%	/	/	-12%	/	/
O=C(COc1ccc(Cl)cc1Cl)Nc1ccc(C(=O)Nc2ccccc2C(=O)O)cc1	-15%	/	-17%	/	6%	7%
Cc1ccc(C)n1-c1ccc(C(=O)Nc2ccccc2F)cc1	?	-6%	?	/	?	?
CCOC(=O)c1noc2nc(C)n(CC(=O)Nc3cccc(OC)c3)c(=O)c12	-1%	/	/	/	/	/
COc1ccc(-c2oc3cc(O)c(OC)c(O)c3c(=O)c2OC)cc1	19µM*	/	18%	/	-1%	-20%
Cc1cccc(C)c1OCCn1c(C2CC(=O)N(Cc3ccc(F)cc3)C2)nc2ccccc21 (configuration not stated)	-9%	/	/	/	/	/
Cc1ccc(C(=O)NC(=S)N2CCN(c3ccc([N+](=O)[O-])cc3)CC2)cc1	4%	0%	-2%	-18%	-2%	-1%
COC(=O)Cn1nnc(-c2cccc(OC)c2)n1	27µM*	10%	0%	-11%	-4%	-6%
Cc1c(NC(=O)c2cccs2)cccc1NC(=O)c1cccs1	-6%	/	1%	/	-3%	5%
c1ccc(C2=NNC(c3ccccn3)=NN2)nc1	3.4µM*	/	?	/	0.71µM*	3.5µM*
N/C(=N/OC(=O)c1ccc(Cl)cc1)c1ncc([N+](=O)[O-])s1	?	/	7%	/	?	25%
CC(C)(C)NC(=O)NC(=O)COc1ccccc1C#N	8.5µM*	?	1.3µM*	?	1.6µM*	4µM*
COc1ccc(Nc2ncc(C(=O)N3CCC(C(N)=O)CC3)c3ccccc23)cc1	-6%	-3%	0%	14%	-7%	-1%
Cn1c(=NC(=O)COc2ccccc2)sc2cccc(F)c21	?	/	?	/	1.8µM*	3.5µM*
COc1ccc(C)cc1NC(=O)COc1cc(=O)n(C)c2ccccc12	-1%	/	/	-10%	/	/
COc1ccc(Cl)cc1C(=O)O/N=C(\N)c1ccc(Cl)cc1	17µM*	5%	11%	10%	-3%	1%
N/C(=N\OC(=O)C12CC3CC(CC(C3)C1)C2)c1cccnc1	15µM*	0%	3%	24%	7%	9%
CCOC(=O)C1CCN(C(=O)c2cc(-c3ccncc3)nc3ccccc23)CC1	-12%	/	-4%	/	-4%	0%
Cc1ccc(-c2nnc(SCC(=O)N/N=C/c3c(C)nn(-c4ccccc4)c3C)n2-c2ccccc2)cc1	-2%	1%	-8%	-8%	0%	0%
